Test [1] in a line: qHTS Assay for Identifying Gametocytocidal Compounds (AID 743244; active = well fitted curve in the direction sought with a large enough effect; an effect the other way counts as inactive or inconclusive; note: potency is the fitted concentration of half-maximal effect;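 for max response: % is set by controls: 0 for no effect and ±100 for the full control effect; actives lower the fluorescent signal which means gametocytes are killed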). Particulars: P. falciparum 3D7 stage III-V gametocytes, alamarBlue, 72 h; max response: stronger effect = lower value. The method, boiled down:
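Viability read-out was resazurin reduction (alamarBlue, 24 h) measured at Ex 525/Em 598 nm. Beforehand, late-stage (III-V) 3D7 P. falciparum gametocytes at 20,000 cells/well were incubated with compound 72 h at 37C under 5% CO2.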
A general note: Quantitative high-throughput screening tests each substance at several concentrations.

For test [2] the following is noted: Ebola virus entry assay, blue channel fluorescence.
The conditions of test [3]: Ebola virus entry assay, green fluorescence channel.
For test [4] the following is noted: Ebola virus entry assay, ratio channel readout.
A short description of test [5]: qHTS profiling of the MIPE4 collection as inhibitors of Plasmodium falciparum (3D7) proliferation (AID 743344; call rule not given here;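 note: scaled between DMSO vehicle wells and 0.29 µM artemisinin as full inhibition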). The following applies: P. falciparum 3D7 in erythrocytes, SYBR Green DNA fluorescence, 72 h; at 28.5 µM (top of the series) unless noted. A digest of the protocol: (§1)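 Erythrocytes infected with P. falciparum (0.3% parasitemia, 2.5% hematocrit) incubated with compounds 72 h at 37 C, 5% CO2. Lysis with saponin/Triton buffer containing SYBR Green I, overnight at room temperature in the dark; DNA fluorescence (485/535 nm) normalised to 0.29 uM artemisinin and DMSO.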

Test [6] is described as follows: qHTS profiling of the MIPE4 collection as inhibitors of Plasmodium falciparum (DD2) proliferation (AID 743345; call rule not given here). Particulars: P. falciparum Dd2 in erythrocytes, SYBR Green DNA, 72 h; at 28.5 µM (top of the series) unless noted. The method, boiled down:
as §1

Test [7] can be described thus: qHTS profiling of the MIPE4 collection as inhibitors of Plasmodium falciparum (DD2) proliferation (Rep 2) (AID 743346; call rule not given here). The following applies: P. falciparum Dd2 in erythrocytes, SYBR Green DNA, 72 h; at 28.5 µM (top of the series) unless noted. A digest of the protocol:
as §1

The nature of test [8]: qHTS assay for small molecule agonists of the antioxidant response element (ARE) signaling pathway measured by Nrf2-dependant transcriptional activity (AID 720636; active = well fitted curve in the direction sought with a large enough effect in the repeat runs; an effect the other way counts as inactive or inconclusive; note: % of control where 0% means no effect). A digest of the protocol:
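ARE-luc HepG2 cells carrying an Nrf2-responsive luciferase reporter, in medium with 1% dialyzed FBS, exposed to compound for 16 hr at 37 C, 5% CO2. Luminescence read 30 min after ONE-Glo addition.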

Test [9] in a line: qHTS assay for small molecule antagonists of the retinoid-related orphan receptor gamma (ROR-gamma) signaling pathway - cell viability counter screen (AID 720652; active = well fitted curve in the direction sought with a large enough effect in the repeat runs; an effect the other way counts as inactive or inconclusive;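 note: CHO reporter cells with doxycycline-induced ROR-gamma expression; compound exposure lasted 16 hr before ATP read; % is set by controls: 0 for no effect and ±100 for the full control effect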). The method, boiled down:
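Counter screen in CHO cells carrying TET-inducible ROR-gamma and an ROR response element-luciferase reporter; cells plated 5 hr, compound pinned, doxycycline added, then 16 hr at 37 C. Viability read as intracellular ATP by CellTiter-Glo luminescence.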

Test [10] is described as follows: qHTS assay for small molecule agonists of the antioxidant response element (ARE) signaling pathway measured by Nrf2-dependant transcriptional activity - cell viability counter screen (AID 720653; active = well fitted curve in the direction sought with a large enough effect in the repeat runs; an effect the other way counts as inactive or inconclusive; note: % is set by controls: 0 for no effect and ±100 for the full control effect). The following applies: ARE-bla HepG2 viability, CellTiter-Glo ATP luminescence, 16 h; stronger effect = lower value. The method, boiled down:
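ARE-bla HepG2 cells treated with compounds for 16 h at 37C; this counter screen measures viability as intracellular ATP by CellTiter-Glo luminescence after 30 min at room temperature.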

A short description of test [11]: qHTS assay for cell viability of HEK293 cells (AID 743288; active = well fitted curve in the direction sought with a large enough effect; an effect the other way counts as inactive or inconclusive; note: % is set by controls: 0 for no effect and ±100 for the full control effect; nearly all actives have a fitted effect of over 50% in size). The following applies: ATP luminescence (CellTiter-Glo), 18 h, stronger effect = lower value. A digest of the protocol:
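The Tox21 protocol used parental HEK293 cells treated for 18 h at 37 C with compounds delivered by pintool; ATP-coupled luminescence after 30 min at room temperature gave viability.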

A short description of test [12]: qHTS assay for cell viability of the p53RE-bla HCT-116 cell line (AID 743292; active = well fitted curve in the direction sought with a large enough effect; an effect the other way counts as inactive or inconclusive; note: % is set by controls: 0 for no effect and ±100 for the full control effect; nearly all actives have a fitted effect of over 55% in size). A digest of the protocol: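 CellSensor p53RE-bla HCT-116 cells (4,000/well) pre-incubated 5 h at 37 C, then exposed to compounds in DMSO for 16 h at 37 C. Viability read as ATP content by CellTiter-Glo luminescence after 30 min at room temperature.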
The conditions of test [13]: Ebola virus entry assay, blue channel fluorescence. This is another data set of the same source.

Several values for one entry are separate records, joined by “and”; a condition that tells them apart may be missing. Equal entries are not always repeated. Results filed as inconclusive are left out. Some structures have more than one record in an assay (separate samples or runs), and their calls can disagree. For some of these results: Measured potencies and affinities stand elsewhere. Activity calls are given as the source filed them.

Regarding `CN1C(=O)C(O)N=C(c2ccccc2)c2cc(Cl)ccc21` (configuration not stated), the max response in test [1] was 6.95% (inactive). For the same molecule, the result in test [2], in [3] and in test [4] was inactive.
As to `CN=C1CN(O)C(c2ccccc2)=c2cc(Cl)ccc2=N1`, the max response in test [1] was 7.17% (inactive). Besides, the call in [2], in test [3] and in test [4] was inactive.
Turning to `C[C@](O)(CS(=O)(=O)c1ccc(F)cc1)C(=O)Nc1ccc(C#N)c(C(F)(F)F)c1`, in test [5], the parasite growth, % of DMSO control is 22%. The parasite growth remaining, % of DMSO control (lower = more inhibition) in [6] stood at 93.2%. The parasite growth, % of control (lower = inhibition) in [7] was found to be 33.5%. The molecule was called inactive in test [2], in [3] and in test [4].
Consider `CC(=O)S[C@@H]1CC2=CC(=O)CC[C@]2(C)[C@H]2CC[C@@]3(C)[C@@H](CC[C@@]34CCC(=O)O4)[C@H]12`, for which the outcome in test [2] and in test [4] was inactive.
With `Nc1nc(/C(=C/CC(=O)O)C(=O)N[C@@H]2C(=O)N3C(C(=O)O)=CCS[C@H]23)cs1`, the call in test [3] and in [4] was inactive.
`NC(=O)COCCN1CCN(C(c2ccccc2)c2ccc(Cl)cc2)CC1` (configuration not stated): the molecule was called inactive in test [2] and in test [4].
As for `NC[C@H]1O[C@H](O[C@H]2[C@H](O)[C@@H](O[C@H]3O[C@H](CO)[C@@H](O)[C@H](N)[C@H]3O)[C@H](N)C[C@@H]2N)[C@H](O)[C@@H](O)[C@@H]1O`, the molecule was classed as inactive in test [3].
Regarding `CCCC(C)(COC(N)=O)COC(N)=O`, the molecule was called inactive in [8], in test [9], in test [3] and in [4]. The max response in test [10] was 2.78% (inactive) and -4.68% (inactive); in test [11], 2.5% (inactive) and 7.62% (inactive). Also, the Potency entry in test [12] was “inactive”.
With `C[C@H](CS)C(=O)N1CCC[C@H]1C(=O)O`, the outcome in test [2], in test [4] and in test [13] was inactive.
One may read the AC50 as the concentration giving half of the maximal activity seen. In the case of `COc1cccc2c1C(=O)c1c(O)c3c(c(O)c1C2=O)C[C@@](O)(C(C)=O)C[C@H]3O[C@H]1C[C@H](N)[C@H](O)[C@H](C)O1`, the results for the AC50 in test [2] and in test [4] were 6.31 µM (active) and 5.63 µM (active), respectively.
For the molecule `CCC1=C(C)CN(C(=O)NCCc2ccc(S(=O)(=O)NC(=O)NC3CCC(C)CC3)cc2)C1=O` (configuration not stated), the molecule was called inactive in test [3] and in [4].
As to `CC(O)(P(=O)(O)O)P(=O)(O)O`, the molecule was classed as inactive in [2], in test [3] and in test [13].
For `CN1C(=O)CC(=O)N(c2ccccc2)c2cc(Cl)ccc21`, the max response in test [1] was 16.1% (inactive). For the same molecule, the molecule was called inactive in test [2], in [3] and in test [4].
As to `O=C1[O][Bi][O]c2ccccc21`, the molecule was classed as inactive in test [2] and in [4].
On to `Clc1ccc2c(c1)C(c1ccccc1)=NCc1nncn1-2`, for which the max response in [1] was 5.88% (inactive). Besides, the outcome in test [2], in [3] and in test [4] was inactive.
`Cc1nnc2n1-c1ccc(Cl)cc1C(c1ccccc1)=NC2`: the max response in [1] is 35.3% (inactive). In addition, the outcome in [2], in [3] and in test [4] was inactive.
`Nc1nc2[nH]cc(CCc3ccc(C(=O)N[C@@H](CCC(=O)O)C(=O)O)cc3)c2c(=O)[nH]1`: the result in [3] and in [4] was inactive.
`CCOC(=O)C1=C(COCCN)NC(C)=C(C(=O)OC)C1c1ccccc1Cl` (configuration not stated): in test [1], the Potency is 20 µM (active). The max response in [1] is -0.484% (inactive). Also, the outcome in test [2], in test [3] and in [4] was inactive.
For the molecule `CC(C)C[C@H]1C(=O)N2CCC[C@H]2[C@]2(O)O[C@](NC(=O)[C@@H]3C=C4c5cccc6[nH]c(Br)c(c56)C[C@H]4N(C)C3)(C(C)C)C(=O)N12`, the Potency in test [1] is 22.4 µM (active) and 1.26 µM (active). For the same molecule, the outcome in [2], in [3] and in [4] was inactive.
As to `CC(C)[C@H](N)C(=O)OCCOCn1cnc2c(=O)[nH]c(N)nc21`, in test [6], the parasite growth remaining, % of DMSO control (lower = more inhibition) came out at 94%. For the same molecule, the parasite growth, % of control (lower = inhibition) in test [7] was determined as 136%. For the same molecule, the molecule was classed as inactive in test [2], in [3] and in [4].
Turning to `CCOc1cc(CC(=O)N[C@@H](CC(C)C)c2ccccc2N2CCCCC2)ccc1C(=O)O`, the molecule was called inactive in test [3] and in [4].
In the case of `O=C1CN=C(c2ccccc2)c2cc([N+](=O)[O-])ccc2N1`, the max response in test [1] is 13.6% (inactive). The result in test [3], in [4] and in [13] was inactive.
For the molecule `O=c1[nH]c(=O)n([C@H]2C[C@H](O)[C@@H](CO)O2)cc1F`, the call in test [3] and in test [13] was inactive.
`CC(=O)N1CCN(c2ccc(OC[C@H]3CO[C@](Cn4ccnc4)(c4ccc(Cl)cc4Cl)O3)cc2)CC1`: the parasite growth remaining, % of DMSO control (lower = more inhibition) in test [6] amounted to 34.2%. For the same molecule, the parasite growth, % of control (lower = inhibition) in [7] stood at 31%. The molecule was called inactive in test [2], in test [3] and in [4].
`O=P(O)(O)C(O)(Cn1ccnc1)P(=O)(O)O` displayed a parasite growth remaining, % of DMSO control (lower = more inhibition) in test [6] of 90.7% [at 9.64 µM]. The call in [2], in test [3] and in [4] was inactive.
`CC(C=CC1=C(C)CCCC1(C)C)=CC=CC(C)=CC(=O)O`: the outcome in [2] and in [4] was inactive.
For the molecule `N[C@@H](Cc1cc(I)c(Oc2ccc(O)c(I)c2)c(I)c1)C(=O)O`, the outcome in test [2] and in test [4] was inactive.
In the case of `CCOC(=O)C1=C[C@@H](OC(CC)CC)[C@H](NC(C)=O)[C@@H](N)C1`, the parasite growth, % of DMSO control in test [5] came out at 91.3%. Besides, the parasite growth remaining, % of DMSO control (lower = more inhibition) in test [6] amounted to 97.7%. The parasite growth, % of control (lower = inhibition) in test [7] stood at 101%. Besides, the molecule was called inactive in test [2], in [3] and in test [4].
Consider `N=C(N)N1CCc2ccccc2C1`, for which, in test [13], the outcome was inactive.
Consider `COCC(=O)Nc1c(I)c(C(=O)NCC(O)CO)c(I)c(C(=O)N(C)CC(O)CO)c1I` (configuration not stated), for which, in [13], the molecule was classed as inactive.

The values above are taken from PubChem BioAssay (NCATS).
